LASV entry inh: inhibitors of Lassa virus binding or cell entry; Lassa virus pseudotype entry inhibition, cell reporter; Potency, µM (highest dose often 37.9 µM), hits mostly inhibitors; actives 1.2% (n = 300,000); AID 540256; calls by dose curve; tested in HEK293 cells; further: nearly all actives have a fitted effect of over 50% in size
Shiga inhibitor: Shiga toxin inhibition. Vero cells, Shiga toxin protein synthesis inhibition reporter. inhibition, % at 38.7 µM. actives 9.2% (n = 290,000). AID 2315; in the data active means inhibition mostly above about 28%, no sharp cut-off; inactive means mostly below about 43%
Vaccinia mCherry: vaccinia inhibition (mCherry reporter) | AID 720579 | actives 0.63% (n = 310,000) | Vaccinia virus mCherry reporter infection, fluorescence | Potency, µM (series often up to 36.5 µM), hits mostly inhibitors; calls by dose curve; tested in A549 cells; further: nearly all actives have a fitted effect of over 35% in size
Cycloheximide cs: counter-screen hit for Shiga toxin inhibitors, cycloheximide; cell reporter, cycloheximide protein synthesis inhibition counterscreen; AID 2314; actives 12% (n = 300,000); max response, %; in the data active means max response mostly above about 13%, no sharp cut-off; inactive means mostly below about 14%; further: read at 38.3 µM for the half of the compounds with a filed dose
Vaccinia Venus: vaccinia inhibition (Venus reporter); Vaccinia virus Venus reporter expression, fluorescence; Potency, µM (series often up to 36.5 µM), hits mostly inhibitors; actives 0.46% (n = 330,000); calls by dose curve; tested in A549 cells; further: nearly all actives have a fitted effect of over 30% in size
MARV entry inh: blocks Marburg virus binding to or entry into cells; Marburg virus pseudotyped entry inhibition, cell reporter; Potency, µM (top dose mostly 37.8 µM), hits mostly inhibitors; AID 540276; actives 1.8% (n = 300,000); calls by dose curve; tested in HEK293 cells
A number is an active result; – = inactive; ? = inconclusive; · = no result shown; + = active, no number; [ ] = dose if it differs, or a comment. Shown is part of a subset that was picked to be rich in hits.

SMILES | LASV entry inh | Shiga inhibitor | Vaccinia mCherry | Cycloheximide cs | Vaccinia Venus | MARV entry inh
O=C(CSCc1cccc(CSCC(=O)Nc2ccc3ccccc3c2)n1)Nc1ccc2ccccc2c1 | – | – | 11µM | – | 11µM | ?
CC(CCc1ccccc1)NC(=O)COC(=O)c1cc(NS(=O)(=O)c2ccc(Cl)c([N+](=O)[O-])c2)ccc1O (centres undefined) | – | – | – | – | ? | 2.51µM
C/C(=N\NC(=O)c1ccc(O)cc1)c1cc2ccccc2o1 | · | 58.8 | – | 28.8 | – | –
Cc1ccc(-c2csc(NC(=O)Cc3ccc(F)cc3)n2)o1 | – | – | – | 15 | – | –
C/C=C/C(=O)OCC(=O)Nc1cc(OC)c([N+](=O)[O-])cc1C | – | – | 5.6µM | – | 7.9µM | –
CC(=O)Nc1sc(NC(=O)c2ccc(Cl)cc2)nc1-c1cccs1 | – | – | – | – | – | ?
O=C(C=Cc1ccccc1)c1ccccc1O | – | · | · | · | · | ?
CN1CCC(=NNC(=O)C(=O)Nc2ccc(F)cc2)CC1 | – | 74 | – | 38 | – | –
Nc1c(S(=O)(=O)c2cccs2)c2nc3ccccc3nc2n1CCc1ccccc1 | · | – | · | – | · | –
COc1ccc(-n2c(=S)[nH]c3cc(C(=O)Nc4ccccc4OC)ccc3c2=O)cc1 | – | – | · | – | · | –
COC(=O)c1cc(NS(=O)(=O)c2cc(Br)cc3c2N(C(C)=O)CC3)cc(C(=O)OC)c1 | – | · | – | · | – | ·
CCOC(=O)c1csc(NC(=O)C(C)(C)C)n1 | · | – | – | – | – | ·
Cc1ccc2nc(NC(=O)c3ccc(Br)o3)sc2c1 | · | 95.1 | · | 44.5 | · | ·
COc1cccc(C(=O)N2CCCC(c3nc(SCCN4CCOCC4)ncc3C)C2)c1 (centres undefined) | · | · | – | · | – | ·
Cc1ccc(C)c(Cn2c(=O)c3c(nc4n3CCN4c3ccc(F)cc3)n(C)c2=O)c1 | – | · | – | · | – | ·
COc1ccc(-c2nnc(SCC(=O)Nc3ccccc3OC)o2)cc1 | – | 57.6 | – | 24.8 | – | ?
Cc1cc[n+](CC(=O)c2cc3ccccc3oc2=O)cc1 | – | + | – | 60.4 | – | –
Cc1ccc(C)c(OC(=O)CSc2nnc(-c3ccc4c(c3)OCO4)o2)c1 | – | · | – | · | – | –
CC(C)(C)NC(=O)C(c1ccc(O)cc1)N(C(=O)CCC(=O)Nc1nccs1)c1ccccc1F (centres undefined) | – | – | – | – | – | ?
Cc1cccc(C)c1NC(=O)CN(C)C(=O)c1ccc(COc2ccccc2)cc1 | – | – | – | 20 | – | –
CCC1CN(CCNC(=O)c2scc3c2OCCO3)Cc2cc(OC)ccc2O1 (centres undefined) | · | · | – | · | – | ·
O=C(Nc1nc(-c2cc(F)ccc2F)cs1)C1=NN(c2ccccc2)C(=O)CC1 | ? | – | – | – | – | –
N/C(Cc1ccc(Cl)c(Cl)c1)=N\OC(=O)c1ccc(Br)o1 | – | – | –[7.34 µM] | – | –[7.34 µM] | –
Cc1ccc(-c2nc3ccccc3[nH]2)cn1 | – | 32 | – | 22 | – | –
O=C(Cc1c[nH]c2ccccc12)N1CCc2ccccc21 | – | 87 | – | 30 | – | –
SMILES | LASV entry inh | Shiga inhibitor | Vaccinia mCherry | Cycloheximide cs | Vaccinia Venus | MARV entry inh
Clc1ccc(-n2ncc3c(NCCCn4ccnc4)ncnc32)cc1 | ? | 35 | · | 21 | · | ?
CCC(=O)Nc1cc(SCCO)cc([N+](=O)[O-])c1 | – | – | – | – | – | –
c1csc(-c2csc3nc(CN4CCOCC4)nc(NCc4ccc5c(c4)OCO5)c23)c1 | – | – | · | – | · | 18.3µM
O=S(=O)(c1ccc(-c2csc(Nc3ccc(Br)cc3)n2)cc1)N1CCCC1 | – | – | – | – | ? | –
Cn1c(=O)c2cc(NC(=O)NCc3ccc(Cl)cc3Cl)ccc2n1Cc1ccc(F)cc1 | · | · | – | · | – | ·
Cc1ccc2nc(N3CCN(C(=O)C4CC4)CC3)sc2c1 | – | · | – | · | – | ·
COc1ccc(NC(=O)c2ccc(COc3ccccc3OC)o2)cc1OC | – | – | – | – | – | –
Cc1ccc(Nc2nc(C(=O)N3CCC(C(=O)N4CCN(C)CC4)CC3)cs2)cc1 | ? | – | · | 19.1 | · | ?
Fc1ccc(Nc2nc(SCc3ccccc3F)nc3ccccc23)cc1 | – | · | – | · | – | ·
Cn1nc(OC(=O)Nc2ccccc2)cc1C(F)(F)F | · | 37 | · | 28 | · | –
CC(c1nnc(SCC(=O)Nc2cc([N+](=O)[O-])ccc2F)n1Cc1ccccc1)N(C)C (centres undefined) | – | – | – | – | – | –
CC(=O)N(C)c1ccc(N=Nc2c(C)[nH]n(C(N)=S)c2=O)cc1 | ? | 49 | · | 39 | · | –
CCCCCCOc1ccc(CN2CCN(CC)CC2)cc1 | ? | 140.0 | – | 54.6 | – | ?
CCOC(=O)CSC1=NC(=O)/C(=C\c2ccc(Cl)cc2)S1 | – | 104 | · | 34 | · | –
O=C(N/N=C/c1ccncc1)c1ccc(NC(=O)c2ccc(Cl)cc2)cc1 | – | – | – | – | – | ?
O=C1OC(CO)CN1Cc1ccccc1 (centres undefined) | – | – | – | – | – | –
N#Cc1cc2cc(Cl)ccc2[nH]c1=O | · | · | – | · | – | ·
COc1cccc(CN2C(=O)c3ccccc3C2C(=O)NCCc2ccccc2)c1 (centres undefined) | ? | · | – | · | – | ?
Cc1cc(Cl)ccc1OCC(=O)Nn1c(C)ccc1C | – | – | · | – | · | –
COCc1ccc(O)c2ncccc12 | ? | – | · | 26 | ? | ?
CC1CCCC(C)N1/N=C/c1ccc(C#N)cc1 (centres undefined) | – | – | – | 26 | – | ?
O=C(c1cc(-c2ccc(Cl)c(Cl)c2)on1)N1CCN(c2ccccc2)CC1 | – | – | – | – | – | –
O=C(CN1CCOCC1)Nc1nc(-c2ccc3c(c2)CCN3S(=O)(=O)c2ccccc2)cs1 | ? | – | ? | – | – | ?
CCn1cc(CN2CCc3c([nH]c4ccccc34)C2c2cccc(OC)c2)c(C)n1 (centres undefined) | – | – | ? | – | – | ?
Cc1ccc(NC(=O)Cn2ncc3ccccc32)c(Cl)c1 | · | 55.2 | · | 52.4 | · | ·
SMILES | LASV entry inh | Shiga inhibitor | Vaccinia mCherry | Cycloheximide cs | Vaccinia Venus | MARV entry inh
O=C1NN=C(c2ccccc2)CC1c1ccc(Cl)cc1Cl (centres undefined) | ? | – | – | – | – | ?
CC(CCC(=O)OC[C@H]1O[C@H](C#Cc2ccccc2)C=C[C@H]1Oc1ccc(C)cc1)=NO[C@@H](C)CN1CCCCc2nc(C)c(C)cc21 | · | · | · | · | · | –
CC(C)OC(=O)NC(C)(C)COC(=O)Nc1cccc(Cl)c1 | – | – | · | 13.6 | · | –
COC(=O)c1cccc(NC(=O)/C=C/c2ccc3c(c2)OCO3)c1 | 11µM | 21 | ? | 43 | ? | ?
Oc1ccc(/C=N/Nc2ccnc3cc(Cl)ccc23)c(O)c1 | · | 38 | · | 23 | · | –
C[C@H](CO)N1C[C@H](C)[C@@H](CN(C)C(=O)Nc2ccccc2)Oc2c(NC(=O)NC3CCCCC3)cccc2C1=O | · | · | – | · | – | ·
O=C(O)c1cccc(CSc2nnc(Cc3ccccc3)o2)c1 | – | 44.3 | · | – | · | –
CN(Cc1nc(-c2cccnc2)no1)S(=O)(=O)c1ccccc1 | – | – | · | – | – | –
COc1ccc2c(c1)nc(SCC(=O)c1cccs1)n2C | – | – | ? | 41 | ? | –
CCC1CCCCN1C(=O)CSc1n[nH]c(-c2ccccc2)n1 (centres undefined) | – | · | – | · | – | ·
COc1ccccc1OCC(=O)Nc1nc(-c2ccc(Br)cc2)ns1 | – | · | – | · | – | –
CN(c1ccccc1)S(=O)(=O)c1cccc(NC(=O)c2cc3ccccc3oc2=O)c1 | – | 66 | – | 61 | – | ?
